Source: PubChem BioAssay (NCATS)
“And” between values parts separate entries of the source, which are not always exact repeats. Identical values can stand only once. Results filed as inconclusive are left out. A structure can be active in one record and inactive in another. The source made the active and inactive calls. Unless noted, calls follow the shape of the dose curve; as a rule, active = well fitted curve in the direction sought with a large enough effect; inconclusive = small, poorly fitted or top-dose-only effect, or another doubt; inactive = no such curve, though single readings can be large; an effect the other way counts as inactive or inconclusive.

Tests used:
[1] = target: Guanine nucleotide-binding protein G(i) subunit alpha-1 (Homo sapiens) (UniProt P63096); test: qHTS Assay for Inhibitors of RGS12 GoLoco Motif Activity (Green Fluorophore) (AID 879);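 also: 0% = labeled peptide with Gαi1 and full inhibition = labeled peptide alone without protein; negative values mean loss of peptide binding seen as reduced polarization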
Chain of Guanine nucleotide-binding protein G(i) subunit alpha-1 (Homo sapiens) (P63096 whole entry, looked up): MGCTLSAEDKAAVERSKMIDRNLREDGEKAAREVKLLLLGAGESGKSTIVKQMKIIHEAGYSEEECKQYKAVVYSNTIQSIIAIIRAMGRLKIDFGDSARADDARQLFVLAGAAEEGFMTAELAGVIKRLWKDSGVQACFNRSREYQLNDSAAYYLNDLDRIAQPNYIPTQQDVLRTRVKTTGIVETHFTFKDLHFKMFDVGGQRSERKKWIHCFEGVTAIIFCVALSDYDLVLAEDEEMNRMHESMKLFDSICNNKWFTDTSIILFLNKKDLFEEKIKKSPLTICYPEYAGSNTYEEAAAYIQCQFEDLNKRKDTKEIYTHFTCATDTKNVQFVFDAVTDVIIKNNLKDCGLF
How it was run: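 Fluorescence polarization assay: 50 nM Gαi1 with 10 nM FITC-labeled RGS12 GoLoco peptide in 10 mM Tris pH 7.5, 150 mM NaCl, 0.1 mM GDP, 0.05% NP40, 10 min at room temperature with compound.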

[2] = qHTS Assay for Identification of Small Molecule Agonists for Thrombopoietin (TPO) Signaling Pathway (AID 917); also: % is scaled to controls: 0 for no effect and ±100 for the full control effect
How it was run: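 Murine Ba/F3 cells expressing human TPO receptor and GPIIb-promoter luciferase, IL-3-starved overnight, given compound plus TPO at 26 pM (EC50). After 24 h at 37 C, 5% CO2, luminescence read.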

[3] = Confirmation and Secondary Assay for Modulators of Hemoglobin Beta Chain Splicing at IVS2 705 locus (AID 930);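 also: HeLa cells stably expressing the EGFP-705 splicing reporter; GFP fluorescence per well restored by corrected splicing of the IVS2-705 intron in EGFP; series mostly up to about 46 µM; % of control where 0% means no effect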
How it was run: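 Secondary splice-site specificity test uses HeLa expressing CMV-driven EGFP interrupted by IVS2-705; cells were treated 2 days at 37C with 500 nM antisense PNA as positive control.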

[4] = target: Pyruvate kinase (Leishmania mexicana) (UniProt Q27686); test: qHTS Validation Assay for Inhibitors of Leishmania Mexicana Pyruvate Kinase (AID 945);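 also: 0% = DMSO only neutral control wells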
Chain of Pyruvate kinase (Leishmania mexicana) (Q27686 2-499 E452W): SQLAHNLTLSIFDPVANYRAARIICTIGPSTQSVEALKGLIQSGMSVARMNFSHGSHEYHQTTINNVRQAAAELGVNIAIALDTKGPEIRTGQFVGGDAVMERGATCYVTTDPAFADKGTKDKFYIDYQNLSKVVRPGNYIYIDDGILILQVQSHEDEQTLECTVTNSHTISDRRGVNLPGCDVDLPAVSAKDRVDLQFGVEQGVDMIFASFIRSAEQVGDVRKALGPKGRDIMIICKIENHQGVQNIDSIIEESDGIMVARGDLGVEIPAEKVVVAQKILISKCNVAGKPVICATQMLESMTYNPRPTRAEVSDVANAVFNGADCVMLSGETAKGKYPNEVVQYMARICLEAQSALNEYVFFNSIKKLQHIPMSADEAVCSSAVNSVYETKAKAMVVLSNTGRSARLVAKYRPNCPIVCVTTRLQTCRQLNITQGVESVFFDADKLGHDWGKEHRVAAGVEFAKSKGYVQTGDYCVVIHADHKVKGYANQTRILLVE
How it was run: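 Read-out: luminescence from PKLight stop/detection reagent, data normalized to DMSO. Reaction: 0.2 nM E451W LmPYK, 0.5 mM PEP, 0.1 mM ADP, pH 7.2, 1 h room temperature.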

[5] = target: Cytochrome P450 3A4 (Homo sapiens) (UniProt P08684); test: qHTS Assay for Activators of Cytochrome P450 3A4 (AID 885); also: nearly all actives have a fitted effect of over 65% in size
Chain of Cytochrome P450 3A4 (Homo sapiens) (P08684 whole entry, looked up): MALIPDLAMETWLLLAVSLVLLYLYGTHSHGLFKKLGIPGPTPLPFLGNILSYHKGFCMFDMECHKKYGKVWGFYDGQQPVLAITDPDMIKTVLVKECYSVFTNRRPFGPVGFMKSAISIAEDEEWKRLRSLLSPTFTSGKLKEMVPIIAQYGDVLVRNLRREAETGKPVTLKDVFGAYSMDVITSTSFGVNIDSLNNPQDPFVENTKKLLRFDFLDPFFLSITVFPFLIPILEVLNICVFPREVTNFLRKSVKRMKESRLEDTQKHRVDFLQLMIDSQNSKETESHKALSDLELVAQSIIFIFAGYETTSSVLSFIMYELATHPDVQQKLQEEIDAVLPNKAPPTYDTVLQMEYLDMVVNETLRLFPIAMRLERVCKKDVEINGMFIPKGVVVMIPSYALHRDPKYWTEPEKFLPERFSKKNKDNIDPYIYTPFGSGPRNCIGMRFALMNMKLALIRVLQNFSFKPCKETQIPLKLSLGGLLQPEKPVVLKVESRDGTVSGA
How it was run: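 Signal was normalized against complete inhibition by 57 uM ketoconazole. The reaction used 20nM CYP3A4 with 25uM Luciferin-PPXE, 10-min compound preincubation and a 60-min NADPH-supported step at RT.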

[6] = Confirmation and Secondary Assay for Modulators of Hemoglobin Beta Chain Splicing at IVS2 654 locus (AID 910);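 also: HeLa cells stably carrying EGFP split by mutant beta-globin IVS2-654 intron; per-well total GFP intensity by laser scanning cytometry after 2-day treatment; % of control where 0% means no effect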
How it was run: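 Readout: per-well total peak green fluorescence (488 nm ex, 500–520 nm em) from objects 5–250 µm, reflecting correct splicing of an EGFP-654 reporter. Compounds were applied for 2 days at 37 °C to overnight-plated HeLa EGFP-654 cells; controls were DMSO and 500 nM IVS2-654 PNA.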

[7] = target: Muscarinic acetylcholine receptor M1 (Rattus norvegicus) (UniProt P08482); test: qHTS Assay for Antagonists of Acetylcholine Muscarinic M1 Receptor: Measurement of IP-One Response (AID 944); also: nearly all actives have a fitted effect of over 75% in size; also: potency is read from the fitted curve at half-maximal effect
Chain of Muscarinic acetylcholine receptor M1 (Rattus norvegicus) (P08482 whole entry, looked up): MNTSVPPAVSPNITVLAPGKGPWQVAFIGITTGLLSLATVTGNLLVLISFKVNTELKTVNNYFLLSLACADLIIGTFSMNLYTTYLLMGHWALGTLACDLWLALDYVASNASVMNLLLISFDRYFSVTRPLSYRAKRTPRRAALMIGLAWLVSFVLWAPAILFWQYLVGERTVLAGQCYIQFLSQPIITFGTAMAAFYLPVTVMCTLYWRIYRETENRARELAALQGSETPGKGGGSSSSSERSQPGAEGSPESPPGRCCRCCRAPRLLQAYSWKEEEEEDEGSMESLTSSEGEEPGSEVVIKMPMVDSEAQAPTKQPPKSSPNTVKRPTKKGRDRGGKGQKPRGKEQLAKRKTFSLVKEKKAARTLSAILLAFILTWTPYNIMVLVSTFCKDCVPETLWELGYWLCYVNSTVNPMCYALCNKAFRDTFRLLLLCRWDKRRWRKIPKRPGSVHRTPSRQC
How it was run: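 CHO cells stably expressing rat M1, pretreated 10 min with compound, then stimulated 30 min with carbachol at EC80 (200 nM) in LiCl-containing buffer pH 7.4; IP1 accumulation read by HTRF competition (665/620 nm).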

[8] = target: Cytochrome P450 2D6 (Homo sapiens) (UniProt P10635); test: qHTS Assay for Inhibitors and Substrates of Cytochrome P450 2D6 (AID 891); also: nearly all actives have a fitted effect of over 60% in size; also: potency is read from the fitted curve at half-maximal effect
Chain of Cytochrome P450 2D6 (Homo sapiens) (P10635 whole entry, looked up): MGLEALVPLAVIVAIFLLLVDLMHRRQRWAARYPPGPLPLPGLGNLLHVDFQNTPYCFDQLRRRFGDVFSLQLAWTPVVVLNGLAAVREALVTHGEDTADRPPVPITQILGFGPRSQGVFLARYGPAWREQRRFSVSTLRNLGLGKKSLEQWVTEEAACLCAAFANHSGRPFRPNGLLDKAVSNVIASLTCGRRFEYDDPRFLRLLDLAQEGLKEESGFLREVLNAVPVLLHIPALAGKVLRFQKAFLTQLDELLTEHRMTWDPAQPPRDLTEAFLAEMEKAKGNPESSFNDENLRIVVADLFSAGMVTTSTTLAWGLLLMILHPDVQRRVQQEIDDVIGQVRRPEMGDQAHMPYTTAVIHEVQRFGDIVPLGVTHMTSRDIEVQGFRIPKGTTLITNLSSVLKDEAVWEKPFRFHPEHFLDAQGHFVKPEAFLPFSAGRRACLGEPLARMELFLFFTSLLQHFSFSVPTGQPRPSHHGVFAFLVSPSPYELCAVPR
How it was run: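 Human CYP2D6 (5 nM) with 30 uM Luciferin-ME EGE (at Km) in 100 mM KPO4, compound preincubated 10 min, then NADPH regeneration system for 60 min at room temperature. Luciferin read by luminescence; normalized to 1.43 uM quinidine.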

[9] = qHTS Assay for Identification of Small Molecule Agonists for Hypoxia Response Element Signaling Pathway (AID 914; active = well fitted activation curve with a large enough effect in the signal ratio, with a control signal flat, not every such curve was filed as active; the % refers to the signal ratio; also: % of control where 0% means no effect); conditions: ME-180 (cervical carcinoma) HRE-bla reporter, beta-lactamase ratio, CoCl2, 17 h; stronger effect = higher value
How it was run: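 qHTS titration; ME-180 HRE-bla cells; EC50 CoCl2 co-treatment, 17 h at 37 degrees Celsius; CCF4 dye, ex 405nm, em 460nm and 530nm; %Activity from ratio; AC50.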

[10] = target: Muscarinic acetylcholine receptor M1 (Rattus norvegicus) (UniProt P08482); test: qHTS Assay for Antagonists of Acetylcholine Muscarinic M1 Receptor: Kinetic Measurement of Intracellular Calcium Response (AID 943); also: nearly all actives have a fitted effect of over 75% in size; also: potency is read from the fitted curve at half-maximal effect
How it was run: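 CHO cells expressing rat M1 receptor, Fluo-4 loaded, preincubated 10 min with compound, then stimulated with EC80 carbachol (100 nM final). Kinetic calcium fluorescence over 4 min; response taken as peak over basal signal.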

[11] = target: Cytochrome P450 2C19 (Homo sapiens) (UniProt P33261); test: qHTS Assay for Inhibitors and Substrates of Cytochrome P450 2C19 (AID 899); also: nearly all actives have a fitted effect of over 60% in size; also: potency is read from the fitted curve at half-maximal effect
Chain of Cytochrome P450 2C19 (Homo sapiens) (P33261 whole entry, looked up): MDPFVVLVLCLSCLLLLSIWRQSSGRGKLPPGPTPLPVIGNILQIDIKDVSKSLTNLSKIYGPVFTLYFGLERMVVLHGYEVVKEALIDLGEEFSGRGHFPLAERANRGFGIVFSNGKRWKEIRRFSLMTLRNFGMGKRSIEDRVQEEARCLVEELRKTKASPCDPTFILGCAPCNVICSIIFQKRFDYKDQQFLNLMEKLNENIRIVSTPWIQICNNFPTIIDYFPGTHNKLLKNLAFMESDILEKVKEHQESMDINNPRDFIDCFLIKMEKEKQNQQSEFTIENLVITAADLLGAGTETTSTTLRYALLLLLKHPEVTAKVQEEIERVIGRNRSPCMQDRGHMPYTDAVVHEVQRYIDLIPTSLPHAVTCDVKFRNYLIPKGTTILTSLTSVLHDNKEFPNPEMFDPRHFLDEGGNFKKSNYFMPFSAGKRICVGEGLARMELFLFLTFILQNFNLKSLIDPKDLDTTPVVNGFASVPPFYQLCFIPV
How it was run: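 Reactions contain 5nM enzyme, 10uM Luciferin-H EGE (KM) and 50mM KPO4; compound preincubates 10 min at 37C, NADPH regeneration starts turnover for 60 min. Luminescence after detection reagent gives activity.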

[12] = qHTS Assay for Identification of Small Molecule Antagonists for NFkB Signaling Pathway (AID 895; active = well fitted inhibition curve with a large enough effect in the signal ratio, with a control signal flat, not every such curve was filed as active; the % refers to the signal ratio; also: potency is read from the fitted curve at half-maximal effect)
How it was run: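 Beta-lactamase reporter read-out (460 and 530 nm emission ratio, 405 nm excitation, 2 hrs substrate loading RT) after 5 hr stimulation with 10 pM TNF alpha in compound-treated NFkB-bla ME-180 cells in low-serum medium.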

[13] = qHTS Assay for Identification of Small Molecule Antagonists for Thrombopoietin (TPO) Signaling Pathway (AID 918); conditions: TPO-dependent cell signaling reporter, antagonist mode; also: potency is read from the fitted curve at half-maximal effect; nearly all actives have a fitted effect of over 60% in size
How it was run: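 Murine Ba/F3 cells expressing human TPO receptor and a Glycoprotein IIb promoter-luciferase reporter, IL-3-starved overnight, treated with compound plus TPO at EC50 (26 pM final). After 24 h at 37 C, luminescence read to detect inhibitors.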

[14] = target: Cytochrome P450 3A4 (Homo sapiens) (UniProt P08684); test: qHTS Assay for Inhibitors and Substrates of Cytochrome P450 3A4 (AID 884); also: series mostly up to about 57 µM; % is scaled to controls: 0 for no effect and ±100 for the full control effect; nearly all actives have a fitted effect of over 50% in size
How it was run: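 20 nM human CYP3A4 with 25 uM Luciferin-PPXE (at KM) in 200 mM KPO4, preincubated 10 min with compound; NADPH regeneration started a 60 min RT reaction. Luciferin detected by luminescence, normalized to 57 uM ketoconazole as full inhibition.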

CCN(CC)CCOCCOC(=O)C1(c2ccccc2)CCCC1
inactive: Potency [1] | outcome [2] | outcome [3] | Potency [4]

CCN1CCc2nc(N)oc2CC1
inactive: Potency [1] | Potency [5] | outcome [2] | Potency [4]

Cc1ccc(S(=O)(=O)NC(=O)NN2CCCCCC2)cc1
inactive: Potency [1] | outcome [6] | outcome [2] | outcome [3] | Potency [7] | Potency [4]

CCCCNc1c(C(=O)OCC)c(C)nc2c1cnn2CC
inactive and 199 nM (active): Potency [8]
inactive: Potency [1] | Potency [5] | Potency [7] | Potency [4]

CN(C)CCCN1c2ccccc2Sc2ccc(C(F)(F)F)cc21
inactive: Potency [1] | outcome [6] | activation [9] 12.9% | outcome [3] | Potency [4]
active: Potency [8] 794 nM and 398 nM | Potency [10] 158 nM | Potency [7] 1 µM

CN(C)CCOC(=O)COc1ccc(Cl)cc1
inactive: Potency [1] | Potency [5] | Potency [11] | outcome [6] | outcome [2] | outcome [3] | Potency [10] | Potency [7] | Potency [4]

CC(=O)Oc1cc(C(C)C)c(OCCN(C)C)cc1C
active: Potency [7] 12.6 µM
inactive: Potency [1] | Potency [12] | outcome [2] | Potency [4]

COC(=O)[C@@H](N)Cc1ccc(O)c(O)c1
inactive: Potency [1] | Potency [5] | Potency [10] | Potency [4]

O=C(CCNNC(=O)c1ccncc1)NCc1ccccc1
inactive: Potency [1] | Potency [5] | Potency [11] | outcome [2] | Potency [10] | Potency [7] | Potency [4]

C[C@]12CCC(=O)C=C1CC[C@@H]1[C@@H]2C(=O)C[C@@]2(C)[C@H]1CC[C@]2(O)C(=O)CO
inactive: Potency [1] | Potency [5] | Potency [12] | outcome [2] | Potency [4]

CCN(CC)CCNC(=O)c1ccc(NC(C)=O)cc1
inactive: Potency [1] | outcome [2] | outcome [3] | Potency [10] | Potency [4]

OCCN1CCN(CCCN2c3ccccc3C=Cc3ccccc32)CC1
inactive: Potency [1] | Potency [5] | outcome [2] | Potency [4]
active: Potency [10] 3.16 µM and 3.55 µM | Potency [7] 3.55 µM and 4.47 µM

FC(F)(F)c1ccccc1-n1ccnc1
active: Potency [8] 6.31 µM
inactive: Potency [1] | outcome [6] | outcome [2] | outcome [3] | Potency [7] | Potency [4]

O=C1NCN(c2ccccc2)C12CCN(CCCC(c1ccc(F)cc1)c1ccc(F)cc1)CC2
inactive: Potency [1] | Potency [5] | Potency [4]
active: Potency [8] 1.58 µM | Potency [13] 12.6 µM

CCC(=O)c1ccc2c(c1)N(CCCN(C)C)c1ccccc1S2
inactive: Potency [1] | Potency [12] | Potency [4]
active: Potency [8] 2 µM | Potency [10] 398 nM | Potency [7] 1.41 µM

Cc1nc2c([nH]1)c(=O)n(C)c(=O)n2Cc1ccco1
active: Potency [12] 0.0631 µM
inactive: Potency [1] | Potency [11] | outcome [2] | Potency [7] | Potency [4]

CCN(CC)CC(=O)Nc1c(C)cccc1C
inactive: Potency [1] | Potency [12] | outcome [2] | outcome [3] | Potency [4]

c1cc(CN2CCCCC2)cc(OCCCNc2nc3ccccc3s2)c1
inactive: Potency [1] | Potency [5] | Potency [4]
active: Potency [10] 8910 nM | Potency [7] 14.1 µM

CN/C(=C\[N+](=O)[O-])NCCSCc1ccc(CN(C)C)o1
inactive: Potency [1] | outcome [2] | outcome [3] | Potency [7] | Potency [4]

CCCC(C(=O)OCCN(CC)CC)(c1ccccc1)c1ccccc1
inactive: Potency [1] | Potency [5] | outcome [2] | outcome [3] | Potency [4]
active: Potency [8] 63.1 nM and 15.8 nM | Potency [10] 447 nM | Potency [7] 11.2 µM

C#CCN(C)CCCOc1ccc(Cl)cc1Cl
active: Potency [8] 2 µM and 398 nM | Potency [11] 5.01 µM and 2.51 µM
inactive: Potency [1] | Potency [4]

O=C(O)CP(=O)(O)O
inactive: Potency [1] | activation [9] 5.52% and -2.23% | outcome [2] | Potency [10] | Potency [7] | Potency [4]

CN1CCN(CC(=O)N2c3ccccc3C(=O)Nc3cccnc32)CC1
inactive: Potency [1] | outcome [14] | outcome [2] | outcome [3] | Potency [4]

O=C(O)CN(CCOCCOCCN(CC(=O)O)CC(=O)O)CC(=O)O
inactive: Potency [1] | Potency [12] | outcome [2] | Potency [10] | Potency [7] | Potency [4]

CCCCNc1ccc(C(=O)OCCN(C)C)cc1
inactive: Potency [1] | outcome [2] | outcome [3] | Potency [4]

Cc1nc2sccn2c(=O)c1CCN1CCC(=C(c2ccc(F)cc2)c2ccc(F)cc2)CC1
inactive: Potency [1] | Potency [5] | outcome [2] | Potency [4]
active: Potency [8] 10 µM | Potency [12] 5.01 µM | Potency [10] 3160 nM | Potency [7] 15.8 µM
